According to PubChem BioAssay AID1159580 (chemical genetic matrix, 2015):
Out of some 5,500 compounds screened, about 2,000 (36%) were called active. Inconclusive results (about 18%) are left out. Some of the results follow. Values without a mark were called inactive. Rule as the data show it: active = normalized growth mostly below about 0.91 (no sharp cut-off); inconclusive = no clear call, values can overlap the other calls; inactive = mostly above about 0.92.

Assay: chemical genetic growth profiling, strain panel (AID 1159580);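 also: tested at 20 µM; growth read once vehicle control cultures reached saturation at 30 °C; 1 = growth at the plate median or of vehicle wells; lower values mean less growth of the strain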
Details: S. cerevisiae deletion strains, growth OD
[1] = locus YAL040C, strain CLN3, hits give low values
[2] = locus YER002W, strain NOP16, hits give low values
[3] = locus YMR307W, strain GAS1, hits give low values
[4] = locus YNL175C, strain NOP13, hits give low values
[5] = locus YNL197C, strain WHI3, hits give low values
[6] = locus YNL224C, strain SQS1, hits give low values
[7] = locus YOR083W, strain WHI5 (second series), hits give low values

| SMILES | normalized growth [1] | normalized growth (locus YCL061C, strain MRC1 (second series), hits give low values) | normalized growth (locus YDR150W, strain NUM1, hits give low values) | normalized growth (locus YDR363W, strain ESC2, hits give low values) | normalized growth [2] | normalized growth (locus YGR229C, strain SMI1, hits give low values) | normalized growth (locus YJR075W, strain HOC1, hits give low values) | normalized growth [3] | normalized growth (locus YNL153C, strain GIM3, hits give low values) | normalized growth [4] | normalized growth [5] | normalized growth [6] | normalized growth (locus YNL322C, strain KRE1, hits give low values) | normalized growth [7] | normalized growth (locus YPL055C, strain LGE1, hits give low values) | normalized growth (locus YGR078C, strain PAC10, hits give low values) |
| --- | --- | --- | --- | --- | --- | --- | --- | --- | --- | --- | --- | --- | --- | --- | --- | --- |
| COc1ccc2c(c1OC)C(=O)O[C@@H]2[C@H]1c2c(cc3c(c2OC)OCO3)CCN1C | 0.984 | 1 | 1 | 0.998 | 0.985 | 0.998 | 1 | 0.991 | 1.01 | 1 | 1.01 | 1 | 0.994 | 1.01 | 0.99 |  |
| COc1ccc2c(c[n+](C)c3c4cc5c(cc4ccc23)OCO5)c1OC | 0.583 (active) |  |  |  | 0.58 (active) |  |  | 0.131 (active) |  | 0.519 (active) | 0.69 (active) | 0.255 (active) |  | 0.175 (active) |  | 0.496 (active) |
